# In the supplement of paper PMC12645437, “Orthogonal IMiD-Degron Pairs Induce Selective Protein Degradation in Cells” (ACS Chemical Biology, 2025):
# Whole data set: some 8,300 sequences, median “log2 fold change of degron read counts, EGFP-low vs EGFP+ sorted cells (limma voom), compound-induced degradation” near -1.1, cut for the highest 2% near 3.2. The entries come from a sample that favours the highest values as a whole.
# T1: CRBN, Q96SW2
# T1 chain: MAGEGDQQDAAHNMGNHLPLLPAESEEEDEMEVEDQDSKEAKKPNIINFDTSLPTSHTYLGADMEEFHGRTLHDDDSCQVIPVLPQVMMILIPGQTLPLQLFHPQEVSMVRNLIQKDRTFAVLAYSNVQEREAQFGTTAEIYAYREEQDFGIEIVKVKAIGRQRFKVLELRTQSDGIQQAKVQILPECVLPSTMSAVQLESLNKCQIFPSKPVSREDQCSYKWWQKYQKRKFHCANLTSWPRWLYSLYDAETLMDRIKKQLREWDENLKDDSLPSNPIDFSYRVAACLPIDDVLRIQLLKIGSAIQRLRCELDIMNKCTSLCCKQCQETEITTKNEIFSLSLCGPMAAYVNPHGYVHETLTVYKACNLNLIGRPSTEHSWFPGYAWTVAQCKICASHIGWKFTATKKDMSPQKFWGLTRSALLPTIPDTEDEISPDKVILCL
# Molecular target: T1, CRBN, Q96SW2
# Test: log2 fold change of degron read counts, EGFP-low vs EGFP+ sorted cells (limma voom), compound-induced degradation; higher = more compound-induced degradation of the degron-EGFP fusion; degrons are variants of IKZF1/3 zinc finger 2; compound dose not given here
# Settings: Jurkat, 18 h
# [1] = compound: compound 19 (5-tert-butyl-thalidomide)
# [2] = compound: compound 22 (5-morpholino-thalidomide)
# [3] = compound: compound 33 (diphenyl IMiD analogue)
# 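Note: pooled lentiviral library of zinc finger degron-EGFP fusions in mCherry-positive Jurkat cells, FACS-sorted after compound exposure, with degron abundance counted by next-generation sequencing.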
Sequence,log2 fold change of degron read counts [1],log2 fold change of degron read counts [2],log2 fold change of degron read counts [3],log2 fold change of degron read counts (compound: thalidomide)
"FICEICGAFFTQKGNLLRHIKL [46F_47I_49E_50I_52G_53A_54F_55F_67L_, Q9UKT9]",-1.14,0.177,1.46,0.874
"FECSVCGHCFTQKGNLLRHIKL [46F_47E_49S_50V_52G_53H_54C_55F_67L_, Q9UKT9]",-2.85,-3.1,-2.83,-3.04
"FCCNVCGAVFTQKGNLLRHIKL [46F_47C_49N_50V_52G_53A_54V_55F_67L_, Q9UKT9]",-1.07,-0.182,1.49,-0.139
"FVCNQCGHYFTQKGNLLRHIKL [46F_47V_49N_50Q_52G_53H_54Y_55F_67L_, Q9UKT9]",-3.08,-3.34,-2.73,-2.44
"FFCNQCGHDFTQKGNLLRHIKL [46F_47F_49N_50Q_52G_53H_54D_55F_67L_, Q9UKT9]",-3.06,-4.05,-2.94,-2.8
"FYCEVCGACFTQKGNLLRHIKL [46F_47Y_49E_50V_52G_53A_54C_55F_67L_, Q9UKT9]",3.74,3.85,3.1,1.37
"FTCEVCGACFTQKGNLLRHIKL [46F_47T_49E_50V_52G_53A_54C_55F_67L_, Q9UKT9]",1.37,2.52,2.51,2.66
"FSCEVCGACFTQKGNLLRHIKL [46F_47S_49E_50V_52G_53A_54C_55F_67L_, Q9UKT9]",3.26,2.28,2.54,1.34
"FRCEVCGACFTQKGNLLRHIKL [46F_47R_49E_50V_52G_53A_54C_55F_67L_, Q9UKT9]",-0.334,-0.2,1.72,1.5
"FMCEVCGACFTQKGNLLRHIKL [46F_47M_49E_50V_52G_53A_54C_55F_67L_, Q9UKT9]",-0.094,0.00255,2.45,1.45
"FLCEVCGACFTQKGNLLRHIKL [46F_47L_49E_50V_52G_53A_54C_55F_67L_, Q9UKT9]",0.437,-0.686,1.57,1.59
"FICEVCGACFTQKGNLLRHIKL [46F_47I_49E_50V_52G_53A_54C_55F_67L_, Q9UKT9]",-0.743,2.1,2.52,2.75
"FQCEVCGACFTQKGNLLRHIKL [46F_47Q_49E_50V_52G_53A_54C_55F_67L_, Q9UKT9]",0.807,2.69,2.23,3.69
"FVCEVCGACFTQKGNLLRHIKL [46F_47V_49E_50V_52G_53A_54C_55F_67L_, Q9UKT9]",-0.0594,1.78,2.4,2.7
"LGCEICGFPCTQKGNLLRHIKL [46L_47G_49E_50I_52G_53F_54P_55C_67L_, Q9UKT9]",-1.16,-1.81,-2.14,-1.69
"FECEICGRNFTQKGNLLRHIKL [46F_47E_49E_50I_52G_53R_54N_55F_67L_, Q9UKT9]",-2.61,-2.28,-0.395,-0.731
"LMCEICGFFCTQKGNLLRHIKL [46L_47M_49E_50I_52G_53F_54F_55C_67L_, Q9UKT9]",-0.461,-0.234,1.75,0.617
"FNCEICGHGFTQKGNLLRHIKL [46F_47N_49E_50I_52G_53H_54G_55F_67L_, Q9UKT9]",-2.44,-2.67,-3.6,-2.95
